Assay outcomes: PubChem, National Center for Advancing Translational Sciences (NCATS)
Sfp inh – blocks B. subtilis Sfp PPTase activity; Q9F4F7; Biochemical Sfp PPTase activity, qHTS; Potency, µM, actives largely listed as inhibitors; 310,000 compounds, 3.5% hits; AID 1490;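 also: the enzyme is Sfp with the accession as filed and its product quenches rhodamine fluorescence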
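Buffer: 50 mM Hepes-Na pH 7.6, 10 mM MgCl2, 0.01% Nonidet P-40, 0.01% BSA. Enzyme 15 nM, pre-exposed to compound 15 min; substrates then added and fluorescence change tracked over 30 min.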
G9a inh – blocks human histone lysine methyltransferase G9a; G9a H3K9 monomethylation, AlphaScreen, 2 h; Potency, µM (doses to about 102 µM), actives largely listed as inhibitors; 350,000 compounds, 8.8% hits; also: nearly all actives have a fitted effect of over 75% in size
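AlphaScreen read-out: biotin-H3K9 peptide (500 nM) methylation by 20 nM enzyme with 20 uM SAM, 2 h at room temperature after 15 min compound preincubation; anti-monomethyl H3K9 antibody plus donor/acceptor beads, 10 min dark.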
HP1b chromo inh – blocks HP1-beta chromodomain binding to methylated histone tails | P83916 | AlphaScreen HP1-beta / biotin-H3K9me3 peptide binding | Potency, µM (top dose mostly 114 µM), most hits filed as inhibitors | 390,000 compounds, 0.56% hits | AID 540317; also: nearly all actives have a fitted effect of over 70% in size
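HP1-beta protein (50 nM final) preincubated 30 min at room temperature with biotinylated H3(1-18)K9me3 peptide (50 nM) in PBS pH 7.4, 0.01% Tween-20, then compound added for 30 min. AlphaScreen streptavidin donor/nickel chelate acceptor beads (10 ug/mL final), 30 min dark, luminescence read.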
BAZ2B inh – BAZ2B (human) inhibition. 360,000 compounds, 4.4% hits. AID 504333. Potency, µM (doses to about 114 µM), usual class: inhibitors. AlphaScreen BAZ2B-H3K14Ac peptide displacement; also: nearly all actives have a fitted effect of over 60% in size
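Compounds, titrated to a top concentration of 110 uM, were incubated 30 min at room temperature with preformed BAZ2B/acetyl-K14 H3 peptide complex (50 nM each). Proximity signal was measured by AlphaScreen after 20 min with beads.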
JMJD2A Tudor – inhibitors of human JMJD2A Tudor domain; 390,000 compounds, 4.4% hits; AID 504339; Potency, µM (top dose mostly 114 µM), actives largely listed as inhibitors; AlphaScreen JMJD2A-Tudor / H3K4me3 peptide binding; also: nearly all actives have a fitted effect of over 50% in size
Numbers stand for hits; . = inactive; ? = inconclusive; / = no result given; [ ] = another dose, or the depositor's remark. Most compounds without a hit are left out; they make up all but 12% or so of the library. Calls follow the shape of the dose curve; as a rule, active = well fitted curve in the direction sought with a large enough effect; inconclusive = small, poorly fitted or top-dose-only effect, or another doubt; inactive = no such curve, though single readings can be large; an effect the other way counts as inactive or inconclusive.

SMILES | Sfp inh | G9a inh | HP1b chromo inh | BAZ2B inh | JMJD2A Tudor
COc1cccc(N(C)C(=S)Oc2ccc3c(c2)CCCC3)n1 | . | . | / | / | /
Cc1ccccc1CNC(=O)CCSCc1cnn(-c2ccccc2)c1-n1cccc1 | / | ? | . | . | .
O=C1SC(Nc2ccc(Cl)cc2)C(=O)N1Cc1ccccc1 (configuration not stated) | / | . | . | . | .
O=C(O)CCc1ccc(-c2ccccc2)n1-c1cccc(O)c1 | . | ? | . | . | ?
N#Cc1c(Cl)nc(-c2ccncc2)nc1-c1ccccc1 | . | 28µM | . | 79µM | ?
COc1ccc(C2=Nn3c(nnc3-c3cc(OC)cc(OC)c3)SC2)cc1 | . | / | / | / | .
CC(=O)c1ccc(N2CCN(S(=O)(=O)c3ccc4c(c3)NC(=O)CC(=O)N4)CC2)cc1 | . | . | . | . | 16µM
COC(=O)C/C=C\[C@@H](C)[C@@H](/C=N\OC[C@@H]1O[C@H](c2ccccc2)C=C[C@@H]1Oc1ccc(OC)cc1)OC | . | / | / | / | /
Cc1cc(N2CCN(c3ccccc3)CC2)n2cc(-c3ccccc3)nc2n1 | ? | .[12.7 µM] | . | 45µM | ?
C=CC(C1=CC(=O)C(OC)=CC1=O)c1ccccc1 (configuration not stated) | . | ? | / | / | /
CCNC(=O)/C=C/c1cccc(Br)c1 | . | .[12.7 µM] | / | / | /
CCOc1ccc(CNCCN2CCCC2)cc1 | . | 2.8µM | ? | 56µM | 13µM
CCC(=O)N1CCc2cc(S(=O)(=O)NCCC(=O)Nc3ccc(N(CC)CC)cc3C)ccc21 | / | 10µM | . | / | ?
O=C(CSc1ncn[nH]1)N1N=C(c2ccc(Cl)cc2)CC1c1ccco1 (configuration not stated) | ? | ? | . | . | .
CCOc1ccccc1NC(=O)Cn1c(=O)n(-c2ccc(C)c(C)c2)c(=O)c2oc3ccccc3c21 | / | . | . | . | .
CC(=O)Nc1cc(NC(C)=O)cc(C(=O)OCC(=O)Nc2ccc(S(=O)(=O)NC3=NCCCCC3)cc2)c1 | . | . | . | ? | .
O=C1Nc2ccccc2/C1=C/c1ccc([N+](=O)[O-])cc1 | . | . | . | . | .
COc1cccc(-n2c(-c3ccccc3)c[nH]c2=S)c1 | 44.7µM | 1.41µM | ? | ? | ?
CCOc1ccccc1CNc1ccc(N2CCOCC2)c(C(=O)O)c1 | . | . | . | . | .
COc1ccc(-c2nc(C)sc2C)cc1 | . | ? | ? | . | 31.6µM
O=C1N[C@@H](Cc2c[nH]c3ccccc23)C(=O)N[C@H]1Cc1c[nH]c2ccccc12 | . | / | / | / | /
O=C(/C=C/c1ccco1)N(c1ccccn1)c1ccccn1 | 40µM | 13µM | 32µM | 22µM | 22µM
Cc1ccsc1/C=N/N1CCN(Cc2ccccc2)CC1 | . | 32µM | ? | ? | 56µM
CCN1C(c2ccccc2)=C(c2ccccc2)S/C1=C/C=C1\SC(=S)N(C)C1=O | ? | 5.6µM | 11µM | 2.5µM | 8.9µM
O=C(Nc1ccccc1)C1=C(c2ccccc2)S(=O)(=O)CCS1(=O)=O | 12.6µM | 28.2µM | . | . | .
SMILES | Sfp inh | G9a inh | HP1b chromo inh | BAZ2B inh | JMJD2A Tudor
CCOC(=O)C(Sc1nn(C)c(=S)s1)C(C)=O (configuration not stated) | 50.1µM | 17.8µM | . | . | .
CCOCCCn1c(SCC(=O)Nc2oc(C)c3c(C)n[nH]c(=O)c23)nc2ccccc2c1=O | / | / | . | / | .
CC(=O)OC[C@H]1O[C@@H](O/N=C(\C)CCC(=O)OC[C@@H]2O[C@H](C#Cc3ccccc3)C=C[C@@H]2Oc2ccc(C)cc2)[C@H](OC(C)=O)[C@@H](OC(C)=O)[C@H]1OC(C)=O | . | / | / | / | /
Cc1cc2c(s1)c(/C=N/O)c(C(=O)NCc1ccccc1F)n2C | / | / | / | / | .
CC(C)CC(=O)Nc1nc2nc(-c3ccccc3)cc(=O)n2[nH]1 | / | ? | . | 50µM | ?
N#CC(=C=[N-])c1nc2ccccc2nc1-[n+]1cccc(NC(=O)c2cccs2)c1 | . | ? | . | . | .
CN(C)c1cccc(C(=O)N2CCC(c3c[nH]c4ccccc34)(c3c[nH]c4ccccc34)CC2)c1 | / | ? | . | ? | ?
O=C(COC(=O)/C=C/c1ccc(Br)o1)NC1CCCCC1 | / | .[12.7 µM] | . | ? | 79µM
Cc1ccc(NC(=O)c2cc(NC(=O)c3ccco3)ccc2N2CCOCC2)cc1 | . | . | . | . | .
C#CCOCCOCCOCCNc1nc(N2CCN(C(=O)[C@H](CCCN=C(N)N)n3cc(C(N)[C@@H](C)CC)nn3)CC2)nc(N2CCN(C(=O)[C@H](CCC(=O)O)n3cc([C@@H](N)CO)nn3)CC2)n1 (some centres not stated) | / | / | . | / | 25.1µM
Cc1cc(C)c(S(=O)(=O)Nc2ccc[nH]c2=O)c(C)c1 | 50µM | 8.9µM | . | . | .
N#CC1=C(N)OC2=C(CC/C2=C\c2ccccc2)C1c1ccccc1 (configuration not stated) | . | 44.7µM | ? | 89.1µM | ?
CCCC(=O)Nc1sc2c(c1C#N)CCCC2 | . | . | . | . | .
COc1ccccc1-n1c(=O)c2c3c(sc2n2c(=S)[nH]nc12)CCC3 | . | 3.16µM | . | . | 14.1µM
CCOC(=O)C1=C(CN2CCC(C(=O)OCC)CC2)NC(=O)NC1c1ccc(Cl)cc1 (configuration not stated) | / | . | . | / | .
O=C(NCc1ccccc1Cl)c1ccc2c(c1)NC(=O)C(CS(=O)(=O)Cc1ccc(F)cc1Cl)N2 (configuration not stated) | / | ? | . | . | .
CCc1nc2nc(C)c(NS(=O)(=O)c3ccc(C(C)(C)C)cc3)c(=O)n2[nH]1 | / | . | . | . | .
Cc1ccc(S(=O)(=O)N/N=C/c2cccc(OC3CSC3)c2)cc1 | . | 8.9µM | . | . | .
CN(C)CCCNC(=O)C[C@H]1C[C@H](C(=O)N2CCCCC2)[C@@]2(C)c3[nH]c4cc(CCC(=O)N(C)C)ccc4c3CCN2C1=O | / | / | . | / | .
CCCC(=O)Nc1nnc(S(=O)(=O)N(C)Cc2ccco2)s1 | 45µM | ? | . | ? | ?
Cc1ccccc1N=Nc1c(C)[nH]n(-c2ccccc2)c1=O | . | 2.2µM | 35µM | ? | ?
Cc1ccc(/C=C/C(=O)OCC(=O)Nc2cccc(S(=O)(=O)N(C)C)c2)o1 | . | ? | . | 79µM | .
CC(C)CSc1oc(-c2ccco2)nc1S(=O)(=O)c1ccc(Br)cc1 | / | . | . | . | .
CC[C@H](C)[C@H](NC(=O)[C@H](Cc1ccc(O)cc1)NC(=O)[C@H](Cc1cnc[nH]1)NC(=O)[C@H](CCCNC(=N)N)NC(=O)[C@H](CC(C)C)NC(=O)[C@H](C)NC(=O)[C@H](CO)NC(=O)[C@H](Cc1ccc(O)cc1)NC(=O)[C@H](Cc1ccc(O)cc1)NC(=O)[C@H](CCCNC(=N)N)NC(=O)[C@H](C)NC(=O)[C@H](CCSC)NC(=O)[C@H](CC(=O)O)NC(=O)[C@H](CCC(=O)O)NC(=O)[C@H](C)NC(=O)[C@@H]1CCCN1C(=O)[C@H](C)NC(=O)[C@H](CC(=O)O)NC(=O)[C@H](CCC(=O)O)NC(=O)CNC(=O)[C@@H]1CCCN1C(=O)[C@H](CC(N)=O)NC(=O)[C@H](CC(=O)O)NC(=O)[C@@H]1CCCN1C(=O)[C@H](CCCCN)NC(=O)[C@H](CO)NC(=O)[C@@H]1CCCN1C(=O)[C@@H](N)Cc1ccc(O)cc1)C(=O)N[C@@H](CC(N)=O)C(=O)N[C@@H](CC(C)C)C(=O)N[C@H](C(=O)N[C@H](C(=O)N[C@@H](CCCNC(=N)N)C(=O)N[C@@H](CCC(N)=O)C(=O)N[C@@H](CCCNC(=N)N)C(=O)N[C@@H](Cc1ccc(O)cc1)C(N)=O)[C@@H](C)O)[C@@H](C)CC | . | / | / | / | /
CCCCCCCCCCCCCCCCCC(=O)NCC(COP(=O)([O-])OCC[N+](C)(C)C)OCC (configuration not stated) | / | 13.4µM | / | / | /
